Values joined by “and” are separate entries in the source; they are usually repeats but may differ in a detail not shown here. Equal values may be shown once. Where a name gives a salt, the structure may show the parent alone.
Experiments:
Assay in all cases: cell viability relative to vehicle control; higher = less cytotoxic
Conditions in all cases: 10 µM
[1] = system: K562
How it was run: (§1)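 Four leukaemia lines, as CRISPR-edited mutant clones and isogenic wild-type clones, were tested against Selleck bioactive, kinase and epigenetic probe libraries after removal of identity-inconsistent compounds. Cells were exposed to a single 10 µM dose for 48 h, and CellTiter-Glo luminescence was then read. Viability was calculated relative to the on-plate vehicle control.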

[2] = system: MARIMO
How it was run: as §1

[3] = system: MOLM14
How it was run: as §1

[4] = system: OCI-AML2
How it was run: as §1

SMILES | cell viability ([1]; SRSF2 genotype: SRSF2 P95H/wt) | cell viability ([1]; SRSF2 genotype: SRSF2 wt/wt) [%] | cell viability ([2]; SRSF2 genotype: SRSF2 P95H/wt) [%] | cell viability ([2]; SRSF2 genotype: SRSF2 wt/wt) [%] | cell viability ([3]; SRSF2 genotype: SRSF2 P95H/wt) [%] | cell viability ([3]; SRSF2 genotype: SRSF2 wt/wt) [%] | cell viability ([4]; SRSF2 genotype: P95H/wt) [%] | cell viability ([4]; SRSF2 genotype: wt/wt) [%]
C=CC(=O)N1CCC(Oc2cc3c(Nc4ccc(Cl)c(Cl)c4F)ncnc3cc2OC)CC1 [Poziotinib (HM781-36B)] | 56% and 63.7% | 65.6 | 71.9 | 72.6 | 53.4 | 58 | 73.7 | 66.7
N[C@@]1(C(=O)O)CS(=O)(=O)[C@H]2[C@H](C(=O)O)[C@H]21 | 104% and 109% | 115 | 107 | 105 | 109 | 113 | 113 | 98.1
C1=Cc2ccccc2Nc2ccccc21 [Iminostilbene] | 101% and 95.4% | 98.1 | 95.5 | 113 | 105 | 108 | 106 | 92.6
CCn1cc(C(=O)O)c(=O)c2cc(F)c(N3CCNCC3)cc21 [Norfloxacin (Norxacin)] | 91.3% and 98.8% | 90.9 | 88.7 | 95.5 | 90.5 | 91.8 | 97.4 | 91.5
C[C@@H]1CCCC2=CC(=O)[C@@H]3[C@@H](C3(C)C)[C@]21C [Aristolone] | 107% and 96.8% | 101 | 95.8 | 103 | 112 | 99 | 98.3 | 109
Cc1cc(CS(=O)(=O)c2ccccc2)cc(OCc2ccc(CN3CCC[C@@H]3CO)cc2)c1 | 98.9% and 101% | 95.6 | 98.9 | 103 | 96.5 | 104 | 98.7 | 92.6
C[C@]12C=CC(=O)C=C1CC[C@@H]1[C@@H]2[C@@H](O)C[C@@]2(C)[C@H]1CC[C@]2(O)C(=O)CO [Prednisolone] | 105% and 98.9% | 106 | 101 | 103 | 98.5 | 96.3 | 91.1 | 111
CCC[S+]([O-])c1ccc2[nH]c(NC(=O)OC)nc2c1 (stereo not drawn) [Albendazole Oxide (Ricobendazole)] | 88.8% and 83.5% | 80.6 | 85.7 | 88 | 88.2 | 95.4 | 87.8 | 95.5
CC1=CC(=O)[C@@H]2C[C@H]1C2(C)C [(-)-Verbenone] | 105% and 102% | 96.3 | 92.5 | 98.8 | 90.8 | 95.7 | 87.2 | 96.3
CCCCCCCCC/C(=C\C1=C(C)C(=O)C(OC)=C(OC)C1=O)C(=O)O | 106% and 100% | 99.4 | 112 | 105 | 94.2 | 102 | 108 | 107
CC1CCc2c(N3CCC(O)CC3)c(F)cc3c(=O)c(C(=O)O)cn1c23 (stereo not drawn) [Nadifloxacin] | 94% and 98.4% | 92.4 | 102 | 105 | 107 | 108 | 114 | 94
O=C1CC(c2ccc(O)cc2)Oc2cc(O)ccc21 (stereo not drawn) [Liquiritigenin] | 99.3% and 104% | 106 | 116 | 93.6 | 99.8 | 104 | 121 | 99.3
C[C@@]12C[C@H](c3ccoc3)O[C@@]13C[C@H](OC3=O)[C@H]1[C@H]2C[C@@H]2C[C@H]1C(=O)O2 [Diosbulbin B] | 103% and 104% | 102 | 105 | 108 | 108 | 110 | 102 | 101
COc1ccc(C(=O)C2CCN(CC(=O)N(Cc3nc4c(c(=O)[nH]3)COCC4)CC3CC3)CC2)cc1 | 110% and 104% | 102 | 108 | 110 | 109 | 102 | 98.8 | 109
[Na+].[Na+].[Na+].[Na+].[Na+].[Na+].[O]=[W](=[O])([O-])[O-].[O]=[W](=[O])([O-])[O-].[O]=[W](=[O])([O-])[O-].[O]=[W](=[O])=[O].[O]=[W](=[O])=[O].[O]=[W](=[O])=[O].[O]=[W](=[O])=[O].[O]=[W](=[O])=[O].[O]=[W](=[O])=[O].[O]=[W](=[O])=[O].[O]=[W](=[O])=[O].[O]=[W](=[O])=[O] [SodiuM Metatungstate] | 103% and 109% | 106 | 121 | 106 | 103 | 109 | 88.9 | 93.5
CN(C)c1nc(N(C)C)nc(N(C)C)n1 [Altretamine (Hexalen)] | 99.3% and 102% | 99.7 | 97.3 | 95.2 | 94 | 98.5 | 99.7 | 98.4
CC(C)Cn1cnc2c(N)nc3ccccc3c21 [Imiquimod] | 80.9% and 85.2% | 77.2 | 78.5 | 92.4 | 78.1 | 84.8 | 85.9 | 85.4
O=C1OC(COc2ccccc2[N+](=O)[O-])CC1Cc1ccccc1 (stereo not drawn) | 95.1% and 98.1% | 101 | 93.5 | 103 | 108 | 106 | 117 | 103

SMILES | cell viability ([1]; SRSF2 genotype: SRSF2 P95H/wt) | cell viability ([1]; SRSF2 genotype: SRSF2 wt/wt) [%] | cell viability ([2]; SRSF2 genotype: SRSF2 P95H/wt) [%] | cell viability ([2]; SRSF2 genotype: SRSF2 wt/wt) [%] | cell viability ([3]; SRSF2 genotype: SRSF2 P95H/wt) [%] | cell viability ([3]; SRSF2 genotype: SRSF2 wt/wt) [%] | cell viability ([4]; SRSF2 genotype: P95H/wt) [%] | cell viability ([4]; SRSF2 genotype: wt/wt) [%]
Cc1ccsc1C(=CCCN1CCC[C@@H](C(=O)O)C1)c1sccc1C [Tiagabine] | 100% and 93.4% | 96.7 | 91.8 | 109 | 97 | 101 | 89 | 111
NCCCC[C@@H]1NC(=O)[C@@H](Cc2ccccc2)NC(=O)[C@H](CC(=O)O)NC(=O)CNC(=O)[C@H](CCCN=C(N)N)NC1=O [Cyclo (-RGDfK)] | 98.8% and 104% | 103 | 98.6 | 103 | 98.5 | 101 | 108 | 118
CC(=O)O[C@@H]1C[C@H](O)[C@@]23CO[C@@H](O)[C@]1(C)[C@@H]2C[C@@H](O)[C@]1(C)[C@@H]3C(=O)[C@H](OC(C)=O)[C@@]2(C)[C@H](c3ccoc3)C[C@H]3O[C@]321 [Toosendanin] | 45.5% and 43% | 42.4 | 38.2 | 34.2 | 37.1 | 11.1 | 23.8 | 23.9
CCCCCCCCCCCCCC(=S)NCCCC[C@H](NC(=O)OCc1ccccc1)C(=O)Nc1ccccc1 [Thiomyristoyl] | 82.1% and 77.7% | 81.9 | 81.4 | 97.3 | 82 | 83.8 | 90.2 | 86.3
CC(C)n1c([C@H](C)Nc2ncnc(N)c2C#N)cc2cccc(-c3ccc(=O)n(C)c3)c2c1=O | 71.2% and 78.7% | 68.5 | 46.7 | 34 | 20.9 | 22.6 | 5.13 | 19.1
Cc1cccc(-c2nn3c(c2-c2ccnc4ccc(C(N)=O)cc24)CCC3)n1 | 102% and 98% | 99.2 | 104 | 103 | 99.7 | 96.1 | 108 | 108
Cc1ccc(Cl)c(Nc2ccccc2C(=O)O)c1Cl [Meclofenamate sodium] | 97.7% and 99.9% | 96.9 | 97.2 | 96.4 | 96.8 | 98.5 | 105 | 99.4
CC(C)NC[C@H](O)COc1ccc(CCOCC2CC2)cc1 [Levobetaxolol HCl] | 91.7% and 81.4% | 83 | 83 | 90.6 | 89.1 | 91.8 | 79.4 | 98.4
O=C(O)[C@H]1CSC(c2nc3ccc(O)cc3s2)=N1 [D-Luciferin] | 90.6% and 83.7% | 92.3 | 82.4 | 92.8 | 85.8 | 90.7 | 86.7 | 87.9
CN1CCN(c2ccc3nc(-c4c(N)c5c(F)cccc5[nH]c4=O)[nH]c3c2)CC1 [Dovitinib (TKI258) Lactate] | 5.06% and 10.2% | 8.08 | 9.85 | 12 | 0.28 | 0.3 | 0.28 | 0.65
c1ccc(NCc2ccc(CNc3ccccn3)cc2)nc1 | 91.8% and 94.5% | 85 | 89 | 91.9 | 87.2 | 92.9 | 78.6 | 84.2
CCOC(=O)N1CCN(c2ccc(OC[C@H]3CO[C@](Cn4ccnc4)(c4ccc(Cl)cc4Cl)O3)cc2)CC1 [Elubiol] | 43.3% and 36.5% | 41.8 | 29.3 | 28.8 | 39 | 21.1 | 10.3 | 15.9
CC(=O)O[C@H]1C[C@@]2(C)[C@@H](C[C@@H](O)[C@H]3[C@@]4(C)CC[C@@H](O)[C@@H](C)[C@@H]4CC[C@@]32C)/C1=C(\CCC=C(C)C)C(=O)O [Fusidate Sodium] | 101% and 95.3% | 102 | 102 | 104 | 102 | 100 | 94.7 | 108
CC(C)(O)CNc1ncc(-c2ccnc(Nc3ccnc(Cl)c3)n2)c(CC2CC2)n1 | 41.9% and 40.5% | 36.9 | 39.5 | 41.2 | 8.93 | 9.79 | 5.49 | 12.8
C=C[C@H]1CN2CC[C@H]1C[C@H]2[C@H](O)c1ccnc2ccc(OC)cc12 [Quinine hydrochloride dihydrate] | 90.8% and 92.7% | 88 | 87.7 | 86.5 | 79.7 | 93.2 | 88.9 | 84.9
CC(NC(=O)c1ccccc1/N=C/c1c(O)ccc2ccccc12)c1ccccc1 (stereo not drawn) [Sirtinol] | 93% and 101% | 103 | 102 | 98.7 | 94.7 | 101 | 103 | 102
COc1cccc(-c2cc(NCc3ccc4c(c3)OCO4)nc(N)n2)c1 [Wnt agonist 1] | 9.55% and 31.1% | 26.2 | 8.72 | 9.19 | 7.29 | 4.03 | 11 | 13.1
COc1ccc(C[C@@H]2c3cc(Oc4cc(C[C@@H]5c6cc(O)c(OC)cc6CCN5C)ccc4O)c(OC)cc3CCN2C)cc1 [Isoliensinine] | 50.4% and 50.8% | 61.2 | 10.2 | 16.6 | 2.24 | 1.04 | 0.44 | 0.95
